This note sets out measurements from the supplement of paper PMC11732987, “Enantioselective OTUD7B fragment discovery through chemoproteomics screening and high-throughput optimisation” (Communications Chemistry, 2025).

UniProt Q9UGI0, sequence (Q9UGI0 whole entry): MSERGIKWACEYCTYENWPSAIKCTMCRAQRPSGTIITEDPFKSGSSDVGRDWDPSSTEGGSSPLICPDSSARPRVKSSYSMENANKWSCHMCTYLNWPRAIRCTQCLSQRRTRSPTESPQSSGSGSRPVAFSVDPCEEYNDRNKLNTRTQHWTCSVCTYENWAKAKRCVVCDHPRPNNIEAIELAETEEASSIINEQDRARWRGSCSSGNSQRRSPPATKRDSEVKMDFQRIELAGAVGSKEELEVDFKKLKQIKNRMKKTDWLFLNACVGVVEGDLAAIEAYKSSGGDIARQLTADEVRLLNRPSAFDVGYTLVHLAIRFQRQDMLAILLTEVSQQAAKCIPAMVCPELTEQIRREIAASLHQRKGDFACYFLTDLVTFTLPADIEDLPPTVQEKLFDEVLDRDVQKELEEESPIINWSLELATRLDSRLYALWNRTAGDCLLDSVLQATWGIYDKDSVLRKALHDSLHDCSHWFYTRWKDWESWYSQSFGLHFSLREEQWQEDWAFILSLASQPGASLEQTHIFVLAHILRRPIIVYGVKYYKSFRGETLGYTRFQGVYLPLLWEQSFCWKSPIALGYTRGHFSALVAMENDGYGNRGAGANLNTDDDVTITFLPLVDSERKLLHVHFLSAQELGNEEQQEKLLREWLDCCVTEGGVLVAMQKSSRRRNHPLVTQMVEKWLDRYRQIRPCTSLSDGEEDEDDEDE
UniProt P51784, sequence (P51784 whole entry): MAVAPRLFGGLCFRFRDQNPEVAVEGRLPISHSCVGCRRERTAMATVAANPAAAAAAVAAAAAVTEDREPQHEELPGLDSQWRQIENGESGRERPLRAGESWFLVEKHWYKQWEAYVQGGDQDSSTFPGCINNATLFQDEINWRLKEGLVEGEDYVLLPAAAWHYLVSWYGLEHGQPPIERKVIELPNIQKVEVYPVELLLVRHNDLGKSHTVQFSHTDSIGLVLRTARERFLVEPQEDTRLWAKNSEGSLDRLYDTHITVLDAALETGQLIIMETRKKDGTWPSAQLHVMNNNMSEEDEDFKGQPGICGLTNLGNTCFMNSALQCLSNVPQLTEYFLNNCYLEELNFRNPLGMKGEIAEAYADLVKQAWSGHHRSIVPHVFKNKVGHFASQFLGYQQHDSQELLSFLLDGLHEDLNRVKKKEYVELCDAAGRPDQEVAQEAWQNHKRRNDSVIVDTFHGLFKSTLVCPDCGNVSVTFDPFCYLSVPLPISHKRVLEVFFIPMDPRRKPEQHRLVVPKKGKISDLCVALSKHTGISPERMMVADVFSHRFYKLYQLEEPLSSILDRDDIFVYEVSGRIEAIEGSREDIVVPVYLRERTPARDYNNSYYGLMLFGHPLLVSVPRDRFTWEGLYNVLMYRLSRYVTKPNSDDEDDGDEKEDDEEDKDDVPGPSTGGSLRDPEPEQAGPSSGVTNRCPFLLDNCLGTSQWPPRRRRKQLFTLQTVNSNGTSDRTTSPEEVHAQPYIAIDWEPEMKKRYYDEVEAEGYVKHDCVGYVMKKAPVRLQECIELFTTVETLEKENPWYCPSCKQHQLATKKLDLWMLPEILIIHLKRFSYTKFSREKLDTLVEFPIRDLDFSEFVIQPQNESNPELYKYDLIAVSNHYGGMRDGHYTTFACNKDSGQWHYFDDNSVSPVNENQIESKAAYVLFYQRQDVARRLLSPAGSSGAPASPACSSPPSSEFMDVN
UniProt P40818, sequence (P40818 whole entry): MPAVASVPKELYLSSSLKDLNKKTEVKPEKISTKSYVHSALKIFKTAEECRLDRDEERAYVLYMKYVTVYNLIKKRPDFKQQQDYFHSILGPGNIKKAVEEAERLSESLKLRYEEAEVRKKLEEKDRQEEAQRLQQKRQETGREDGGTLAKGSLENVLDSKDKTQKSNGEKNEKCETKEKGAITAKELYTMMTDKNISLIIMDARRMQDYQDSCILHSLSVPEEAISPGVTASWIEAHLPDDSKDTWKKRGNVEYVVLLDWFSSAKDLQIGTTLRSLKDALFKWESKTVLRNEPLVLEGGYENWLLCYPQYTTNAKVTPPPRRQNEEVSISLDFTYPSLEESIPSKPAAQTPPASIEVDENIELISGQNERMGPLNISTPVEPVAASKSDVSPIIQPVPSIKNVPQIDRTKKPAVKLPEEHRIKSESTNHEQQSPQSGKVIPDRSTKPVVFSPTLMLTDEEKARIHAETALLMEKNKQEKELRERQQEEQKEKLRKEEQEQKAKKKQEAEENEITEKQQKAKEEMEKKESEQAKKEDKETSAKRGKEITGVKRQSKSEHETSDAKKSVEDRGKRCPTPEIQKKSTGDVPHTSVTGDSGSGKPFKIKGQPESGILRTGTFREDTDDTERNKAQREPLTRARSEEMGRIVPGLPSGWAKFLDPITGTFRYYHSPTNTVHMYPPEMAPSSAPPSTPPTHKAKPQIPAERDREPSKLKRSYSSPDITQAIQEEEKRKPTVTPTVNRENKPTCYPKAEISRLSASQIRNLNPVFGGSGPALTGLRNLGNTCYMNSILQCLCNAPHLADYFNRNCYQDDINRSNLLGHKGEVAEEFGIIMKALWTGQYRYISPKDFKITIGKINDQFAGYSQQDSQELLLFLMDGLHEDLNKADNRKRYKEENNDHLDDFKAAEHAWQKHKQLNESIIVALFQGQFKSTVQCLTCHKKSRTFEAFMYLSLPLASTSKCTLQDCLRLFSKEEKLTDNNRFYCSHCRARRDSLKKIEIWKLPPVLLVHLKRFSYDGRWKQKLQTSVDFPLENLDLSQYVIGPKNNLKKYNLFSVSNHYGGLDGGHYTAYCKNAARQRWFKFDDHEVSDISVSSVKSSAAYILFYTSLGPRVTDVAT
UniProt Q13107, sequence (Q13107 whole entry): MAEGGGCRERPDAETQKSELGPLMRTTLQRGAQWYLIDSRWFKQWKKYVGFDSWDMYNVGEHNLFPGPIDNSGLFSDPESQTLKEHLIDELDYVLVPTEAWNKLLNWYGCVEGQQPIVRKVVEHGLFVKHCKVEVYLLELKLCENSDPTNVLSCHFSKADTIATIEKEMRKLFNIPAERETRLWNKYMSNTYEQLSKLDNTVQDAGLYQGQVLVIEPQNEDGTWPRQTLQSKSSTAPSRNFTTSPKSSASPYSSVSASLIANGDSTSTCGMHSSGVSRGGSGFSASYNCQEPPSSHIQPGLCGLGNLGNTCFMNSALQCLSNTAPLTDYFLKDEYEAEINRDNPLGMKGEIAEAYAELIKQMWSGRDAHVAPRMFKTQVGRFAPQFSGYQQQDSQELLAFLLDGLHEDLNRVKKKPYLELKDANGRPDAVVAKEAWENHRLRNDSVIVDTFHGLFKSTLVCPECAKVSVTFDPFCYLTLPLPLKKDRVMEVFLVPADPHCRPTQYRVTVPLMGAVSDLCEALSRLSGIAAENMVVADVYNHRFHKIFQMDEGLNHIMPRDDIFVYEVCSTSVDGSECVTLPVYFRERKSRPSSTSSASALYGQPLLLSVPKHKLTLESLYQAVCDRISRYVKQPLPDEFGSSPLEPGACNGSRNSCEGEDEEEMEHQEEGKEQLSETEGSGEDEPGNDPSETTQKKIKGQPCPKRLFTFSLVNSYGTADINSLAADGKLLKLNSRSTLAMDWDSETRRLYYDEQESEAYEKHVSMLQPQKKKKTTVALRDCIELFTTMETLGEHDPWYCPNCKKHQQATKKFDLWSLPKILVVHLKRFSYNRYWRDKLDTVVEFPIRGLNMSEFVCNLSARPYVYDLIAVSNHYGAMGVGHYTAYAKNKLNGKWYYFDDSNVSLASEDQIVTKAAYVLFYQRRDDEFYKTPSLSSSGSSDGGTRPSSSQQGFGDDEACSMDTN
UniProt P09936, sequence (P09936 whole entry, looked up): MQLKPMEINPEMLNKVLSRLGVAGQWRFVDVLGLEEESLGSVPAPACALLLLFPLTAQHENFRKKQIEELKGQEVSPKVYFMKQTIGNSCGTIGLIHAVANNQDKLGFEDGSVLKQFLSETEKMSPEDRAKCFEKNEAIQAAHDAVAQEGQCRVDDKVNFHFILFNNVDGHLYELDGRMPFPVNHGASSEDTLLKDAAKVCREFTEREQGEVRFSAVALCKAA
UniProt Q96FW1, sequence (Q96FW1 whole entry): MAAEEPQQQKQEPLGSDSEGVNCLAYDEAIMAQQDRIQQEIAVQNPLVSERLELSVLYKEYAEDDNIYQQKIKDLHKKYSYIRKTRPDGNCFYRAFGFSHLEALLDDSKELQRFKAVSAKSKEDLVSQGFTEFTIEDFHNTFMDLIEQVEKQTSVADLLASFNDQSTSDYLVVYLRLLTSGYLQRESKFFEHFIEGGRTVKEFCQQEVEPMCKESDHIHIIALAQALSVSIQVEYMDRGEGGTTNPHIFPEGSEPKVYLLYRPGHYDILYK
UniProt O75317, sequence (O75317 whole entry): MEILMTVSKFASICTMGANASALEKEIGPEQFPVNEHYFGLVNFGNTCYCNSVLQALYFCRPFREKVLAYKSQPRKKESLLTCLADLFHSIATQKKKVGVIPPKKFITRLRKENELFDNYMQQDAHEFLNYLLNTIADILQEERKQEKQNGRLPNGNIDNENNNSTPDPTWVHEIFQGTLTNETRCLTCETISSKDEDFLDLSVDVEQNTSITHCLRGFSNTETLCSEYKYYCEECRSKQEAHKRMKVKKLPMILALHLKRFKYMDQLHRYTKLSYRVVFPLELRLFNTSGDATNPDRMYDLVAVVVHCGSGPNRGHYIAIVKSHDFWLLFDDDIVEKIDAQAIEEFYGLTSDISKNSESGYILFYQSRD
UniProt O00487, sequence (O00487 whole entry): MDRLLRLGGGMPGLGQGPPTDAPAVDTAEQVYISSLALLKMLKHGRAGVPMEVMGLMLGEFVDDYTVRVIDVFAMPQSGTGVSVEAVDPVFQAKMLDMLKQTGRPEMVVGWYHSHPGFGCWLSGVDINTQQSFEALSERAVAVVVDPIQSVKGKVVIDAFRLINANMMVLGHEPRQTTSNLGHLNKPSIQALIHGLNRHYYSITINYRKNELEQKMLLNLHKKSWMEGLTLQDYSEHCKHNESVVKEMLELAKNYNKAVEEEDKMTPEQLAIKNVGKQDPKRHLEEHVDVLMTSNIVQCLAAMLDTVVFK

Compound in the first experiment: COc1cccc(CN(C)C(=O)CCl)c1
The experiment is described as follows: log2 ratio of Biotin-Ahx-Ub-VS probe labelling (compound/DMSO); higher = less target engagement, active = hit call of the paper (q ≤ 0.05, log2 ratio ≤ -1). To be noted: compound concentration: 50uM; treatment time: 3 h. As for the experimental part:
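Round 2 competitive ABPP in HEK293T lysate. Compounds were tested at 50 and 200 µM for 3 h, followed by Biotin-Ahx-Ub-VS enrichment and diaPASEF LC-MS/MS. Values are the average log2 ratio (compound/DMSO) from an unpaired t-test (n=3 treated, n=26 DMSO).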
Turning to USP54 (UniProt Q70EL1), the “log2 ratio of Biotin-Ahx-Ub-VS probe labelling” value (“log2 ratio” below) is -2.86 (active).
On the same count and under the same terms, the result for UCHL5 (UniProt Q9Y5K5) reads -0.115 (inactive); that for UniProt O00487, -0.186 (inactive); that for USP4 (UniProt Q13107), -1.18 (active).
On the same count and under the same terms, the result for USP16 (UniProt Q9Y5T5) reads 0.0263 (inactive); that for UniProt Q9UGI0, -0.354 (inactive).
As for OTUD4 (UniProt Q01804), the “log2 ratio” value is -0.113 (inactive).
In the case of UniProt P51784, the “log2 ratio” value was 0.0601 (inactive).
The same measure, in the same setting: the result for MINDY4 (UniProt Q4G0A6) reads 0.225 (inactive).
The same measure, in the same setting: the result for UniProt Q5T2D3 reads -0.199 (inactive).
Take OTUB1 (UniProt Q96FW1): the “log2 ratio” value is -0.0418 (inactive).
Consider UCHL1 (UniProt P09936), for which the “log2 ratio” value was -0.0521 (inactive).
Take ALG13 (UniProt Q9NP73): the “log2 ratio” value was 0.312 (inactive).
Still for that read-out and setting: the result for USP8 (UniProt P40818) reads -0.108 (inactive); that for USP12 (UniProt O75317), -0.38 (inactive).
As to ATXN3 (UniProt P54252), the “log2 ratio” value is -0.217 (inactive).
As for USP28 (UniProt Q96RU2), the “log2 ratio” value was -0.0726 (inactive).
Same read-out and setting: the result for UniProt Q8TE49 reads -0.097 (inactive); that for USP25 (UniProt Q9UHP3), -1.88 (active); that for USP9X (UniProt Q93008), -0.0295 (inactive).

The experiment is the same for the next values; noted with them: compound concentration: 200uM; treatment time: 3 h.
Turning to USP54 (UniProt Q70EL1), the “log2 ratio” value was -2.26 (active).
Turning to UCHL5 (UniProt Q9Y5K5), the “log2 ratio” value was -0.295 (inactive).
On the same count and under the same terms, the result for UniProt O00487 reads -0.459 (inactive); that for USP4 (UniProt Q13107), -0.498 (inactive); that for USP16 (UniProt Q9Y5T5), -0.213 (inactive).
Turning to UniProt Q9UGI0, the “log2 ratio” value was -0.0472 (inactive).
On the same count and under the same terms, the result for OTUD4 (UniProt Q01804) reads -0.21 (inactive).
Take UniProt P51784: the “log2 ratio” value was -0.0791 (inactive).
As to MINDY4 (UniProt Q4G0A6), the “log2 ratio” value is 0.167 (inactive).
Turning to UniProt Q5T2D3, the “log2 ratio” value is 0.0147 (inactive).
The same measure, in the same setting: the result for OTUB1 (UniProt Q96FW1) reads 0.0222 (inactive); that for UCHL1 (UniProt P09936), 0.0224 (inactive).
As for ALG13 (UniProt Q9NP73), the “log2 ratio” value was 0.0712 (inactive).
The same measure, in the same setting: the result for USP8 (UniProt P40818) reads -0.0766 (inactive); that for USP12 (UniProt O75317), 0.0984 (inactive).
Still for that read-out and setting: the result for ATXN3 (UniProt P54252) reads -0.786 (inactive); that for USP28 (UniProt Q96RU2), -0.646 (inactive); that for UniProt Q8TE49, -0.652 (inactive).
On the same count and under the same terms, the result for USP25 (UniProt Q9UHP3) reads -0.899 (inactive); that for USP9X (UniProt Q93008), -0.23 (inactive).
